# Screening data as filed in PubChem BioAssay.
# Most compounds without a hit are left out; they make up all but 3.5% or so of the library.
# Anthrax LF prot – blocks Bacillus anthracis lethal factor protease. actives 0.12% (n = 360,000). inhibition, % at 10 µM. multiplex microsphere protease cleavage assay, LF. P15917; note: plate controls were buffer without enzyme for full effect and enzyme alone for no effect
# Target sequence (P15917 whole entry, looked up): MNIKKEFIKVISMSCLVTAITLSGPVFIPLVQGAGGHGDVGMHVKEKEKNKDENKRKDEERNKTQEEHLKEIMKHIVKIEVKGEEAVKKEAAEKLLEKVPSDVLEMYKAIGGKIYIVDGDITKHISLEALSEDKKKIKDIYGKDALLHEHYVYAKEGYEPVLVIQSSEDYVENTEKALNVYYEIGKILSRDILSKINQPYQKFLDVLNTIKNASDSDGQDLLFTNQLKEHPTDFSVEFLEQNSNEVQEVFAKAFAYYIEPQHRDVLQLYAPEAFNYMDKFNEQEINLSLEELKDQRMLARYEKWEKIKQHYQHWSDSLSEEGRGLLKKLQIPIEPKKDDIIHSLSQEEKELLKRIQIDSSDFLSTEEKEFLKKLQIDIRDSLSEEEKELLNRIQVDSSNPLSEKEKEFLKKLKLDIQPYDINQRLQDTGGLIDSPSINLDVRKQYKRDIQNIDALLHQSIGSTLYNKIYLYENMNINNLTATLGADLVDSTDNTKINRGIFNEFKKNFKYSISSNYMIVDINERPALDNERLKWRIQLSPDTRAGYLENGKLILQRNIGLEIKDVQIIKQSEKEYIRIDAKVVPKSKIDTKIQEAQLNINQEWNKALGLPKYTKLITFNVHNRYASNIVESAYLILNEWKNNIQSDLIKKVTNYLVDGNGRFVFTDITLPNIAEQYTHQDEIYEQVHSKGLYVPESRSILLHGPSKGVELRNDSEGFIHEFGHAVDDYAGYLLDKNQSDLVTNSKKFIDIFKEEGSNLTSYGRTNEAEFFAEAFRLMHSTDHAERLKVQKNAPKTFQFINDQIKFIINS
# BoNT F protease – blocks Botulinum neurotoxin F light chain protease; AID 588497; Multiplex microsphere protease cleavage assay, flow cytometry; actives 0.22% (n = 360,000); inhibition, % at 10 µM; in the data active = inhibition above about 35%, passing the limit was not always enough; inconclusive = no clear call, values can overlap the other calls; note: plate controls were buffer without enzyme for full effect and enzyme alone for no effect
# Bead autofluor – flagged as autofluorescent in microsphere protease counterscreen; compound autofluorescence counterscreen, microsphere flow cytometry; stronger effect = higher value; fluorescence intensity (no concentration beside the values); actives 3.1% (n = 360,000); AID 624483; in the data active = fluorescence intensity above about 16000; inconclusive = no clear call, values can overlap the other calls
# BoNT A protease – BoNT A light chain protease inhibition; multiplex microsphere protease substrate cleavage, flow cytometry; inhibition, % at 10 µM; actives 0.17% (n = 360,000); note: plate controls were buffer without enzyme for full effect and enzyme alone for no effect
# * = called active by the depositor; u = inconclusive. Cut-off read from the data, not from the text of the source, unless noted: active = inhibition above about 30%; inconclusive = no clear call, values can overlap the other calls; inactive = below that.
SMILES,Anthrax LF prot,BoNT F protease,Bead autofluor,BoNT A protease
CN(c1ccccc1C(=O)Nc1ccc2c(c1)OCCO2)S(C)(=O)=O,1,-9,6096,0
COc1ccc(C(CNC(=O)C(CCSC)NC(=O)c2ccccc2Cl)N2CCCCC2)cc1 (stereo not drawn),-1,1,3610,1
CCOc1ccc(C(=O)Nc2c3c(nn2-c2cccc(Cl)c2)CS(=O)C3)cc1 (stereo not drawn),0,-1,22721*,-1
NC(=O)C1(N2CCCCC2)CCN(C(=S)Nc2cc(F)cc(F)c2)CC1,2,-2,2437,-1
COc1ccccc1-c1ccc(=O)n(CC(=O)NCc2ccc3c(c2)OCO3)n1,-3,1,22769*,3
O=C(O)CCN1C(=O)/C(=C2\C(=O)N(Cc3ccc(F)cc3)c3ccccc32)SC1=S,6,-12,3808,-3
Cc1c(C(=O)NCCCN2CCOCC2)oc2c1C1(CCC2)SCCS1,1,2,2328,0
COC(=O)C1=C(C)N=C2SCCC(=O)N2C1c1cccs1 (stereo not drawn),-5,-5,3337,0
COc1ccc(-n2c(SCC(=O)C(C)(C)C)nc3ccsc3c2=O)cc1,6,-4,4040,-2
COc1ccccc1NS(=O)(=O)c1cc([N+](=O)[O-])ccc1N/N=C/c1c(C)[nH]c2ccccc12,-28,-62,16725*,5
O=C1CN(S(=O)(=O)c2cc(Cl)ccc2Cl)CCN1,-2,-3,3369,1
CN(C)c1ncc(S(=O)(=O)c2ccccc2)c(-c2ccc(Cl)cc2Cl)n1,1,-2,22616*,u
CCOc1ccc(NC(=O)C2CCCN2S(=O)(=O)c2ccc3c(c2)C(C)(C)C(=O)N3C)cc1 (stereo not drawn),-4,-11,6776,-1
O=C(CN1CCC(NC(=O)C2CCCCC2)CC1)Nc1ccccc1,-5,-13,2921,-1
O=C(CCCSc1nc2ccccc2s1)NC1=NCCS1,0,-5,23045*,1
Cc1ccc(CCNC(=O)C2CCCN(C(=O)N(C)C)C2)cc1 (stereo not drawn),-6,-12,25529*,-6
CCOC(=O)c1sc2c(c1C)c(=O)c(C(=O)OCC)cn2CC,-4,4,19706*,1
CC(=O)Nc1ccc2c(c1)ncn2-c1ccccc1,14,6,4327,0
COc1ccc(OC)c(N(CC(N)=O)S(=O)(=O)c2ccc(OC)c(OC)c2)c1,-1,0,20080*,0
Cc1ccc(S(=O)(=O)N2CCC(C(=O)NCCCN3CCCC3=O)CC2)cc1,1,-5,4105,0
CCCCOc1ccc(/C=C/C(=O)NCCc2nc3ccccc3[nH]2)cc1,-2,-8,21858*,-4
CC1=C(C(=O)OC(C)C)C(c2cccs2)N2C(=O)CCSC2=N1 (stereo not drawn),-2,-8,25343*,-5
CCOc1cc(/C=N/NC(=O)C(=O)N2CCCC2)ccc1O,0,5,4250,2
Cn1c(SCc2nc(-c3ccc(Cl)cc3)no2)nnc1-c1ccccc1,-3,-5,20554*,-1
O=C(COC(=O)c1cnccn1)NCCc1ccccc1,-14,1,u,0
SMILES,Anthrax LF prot,BoNT F protease,Bead autofluor,BoNT A protease
COc1cc(C(c2c(C)[nH][nH]c2=O)c2c(C)[nH][nH]c2=O)ccc1OC(=O)c1cccc([N+](=O)[O-])c1,-3,-5,2480,1
Cc1ccc(CN(CC(=O)NCCc2ccccc2)C(=O)CCCC(=O)Nc2cc(C)on2)cc1,0,0,17240*,0
CN(C)c1ccc(CNn2cnnc2SCc2ccccc2F)cc1,-3,13,19034*,10
O=C(NCc1cccs1)c1ccccc1C(=O)NCc1cccs1,1,-5,23472*,u
CCn1c(SCC(=O)Nc2nccs2)nnc1-c1ccc(C)cc1,-6,-10,u,2
COc1cc(/C=N/N2CCN(c3ccccc3OC)CC2)ccc1OC(C)=O,42*,u,3650,0
Cc1cccc(NC(=S)N/N=C/c2ccc([N+](=O)[O-])s2)c1,52*,20,3008,88*
CCn1cc(C(=O)NCc2ccco2)c(=O)c2cc(S(=O)(=O)N3CCc4ccccc4C3)ccc21,-2,-2,20784*,-1
CCC(C)[C@H](NC(=O)NC1CC1)C(=O)O (stereo partly drawn),-2,0,23360*,u
CC1CC(C)CN(C(=O)Cn2c(=O)n(CCCCC(=O)NC3CCCC3)c(=O)c3ccccc32)C1 (stereo not drawn),2,37*,3620,0
O=C(O)c1[nH]c2ccccc2c1NS(=O)(=O)Cc1ccccc1,-5,-3,16578*,0
COc1ccc([N+](=O)[O-])cc1NC(=O)CCS(=O)(=O)c1ccc(Br)cc1,-7,-18,3789,-2
O=C(Nc1ccc(Nc2ccccc2)cc1)c1cccc(F)c1,-3,-73,3430,-5
